We go through 8 molecules from ChEMBL document CHEMBL1961873, “Compounds: GSK PKIS; Assays: Nanosyn kinase panel” (2012).

The target in assay [1] is MAP/microtubule affinity-regulating kinase 3 (Homo sapiens) (UniProt P27448). The settings on record: at 1 µM.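 Further: reported values are averaged percent inhibition of MARK3.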
The target in assay [2] is T1, MAP/microtubule affinity-regulating kinase 4 (Homo sapiens) (UniProt Q96L34).
T1 sequence (whole entry): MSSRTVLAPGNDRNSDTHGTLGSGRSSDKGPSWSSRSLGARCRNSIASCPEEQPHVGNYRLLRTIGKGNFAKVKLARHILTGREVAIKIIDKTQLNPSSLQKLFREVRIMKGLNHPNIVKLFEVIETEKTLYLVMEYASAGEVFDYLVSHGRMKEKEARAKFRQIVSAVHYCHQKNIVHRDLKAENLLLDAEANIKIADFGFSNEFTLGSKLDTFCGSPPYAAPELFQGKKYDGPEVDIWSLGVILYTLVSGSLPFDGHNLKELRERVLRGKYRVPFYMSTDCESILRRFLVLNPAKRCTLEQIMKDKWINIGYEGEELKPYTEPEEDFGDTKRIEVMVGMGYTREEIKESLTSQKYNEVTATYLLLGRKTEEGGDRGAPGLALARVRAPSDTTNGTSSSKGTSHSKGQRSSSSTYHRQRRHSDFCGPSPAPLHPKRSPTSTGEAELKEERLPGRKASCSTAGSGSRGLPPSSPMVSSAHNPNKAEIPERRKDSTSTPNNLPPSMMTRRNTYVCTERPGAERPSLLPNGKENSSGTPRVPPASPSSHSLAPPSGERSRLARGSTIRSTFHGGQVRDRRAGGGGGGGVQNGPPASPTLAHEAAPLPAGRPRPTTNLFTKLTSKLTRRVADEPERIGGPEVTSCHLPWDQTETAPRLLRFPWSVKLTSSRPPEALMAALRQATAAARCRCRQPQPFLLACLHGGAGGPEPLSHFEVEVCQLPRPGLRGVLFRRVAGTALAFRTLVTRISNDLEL
As to conditions: at 0.1 µM.

For assay [3], the target named is T1, MAP/microtubule affinity-regulating kinase 4 (Homo sapiens). As to conditions: at 1 µM.
For assay [4], the target named is Maternal embryonic leucine zipper kinase (Homo sapiens) (UniProt Q14680). As to conditions: at 0.1 µM.
For assay [5] the target is unchanged. The settings on record: at 1 µM.
Assay [6] addresses MAP kinase-interacting serine/threonine-protein kinase 1 (Homo sapiens) (UniProt Q9BUB5). As to conditions: at 0.1 µM.
Assay [7] shares this target. The settings on record: at 1 µM.
Assay [8] deals with MAP kinase-interacting serine/threonine-protein kinase 2 (Homo sapiens) (UniProt Q9HBH9). The settings on record: at 0.1 µM.
The target is the same in assay [9]. As to conditions: at 1 µM.
Assay [10] has as its target Serine/threonine-protein kinase MARK2 (Homo sapiens) (UniProt Q7KZI7). The settings on record: at 0.1 µM.
Assay [11] shares this target. The settings on record: at 1 µM.
The target in assay [12] is PAS domain-containing serine/threonine-protein kinase (Homo sapiens) (UniProt Q96RG2). As to conditions: at 0.1 µM.
The target is the same in assay [13]. The settings on record: at 1 µM.
For assay [14], the target named is Phosphorylase b kinase gamma catalytic chain, skeletal muscle/heart isoform (Homo sapiens) (UniProt Q16816). As to conditions: at 0.1 µM.
Assay [15] has the same target. As to conditions: at 1 µM.
Assay [16] concerns the target T2, Phosphorylase b kinase gamma catalytic chain, liver/testis isoform (Homo sapiens) (UniProt P15735).
T2 sequence (whole entry): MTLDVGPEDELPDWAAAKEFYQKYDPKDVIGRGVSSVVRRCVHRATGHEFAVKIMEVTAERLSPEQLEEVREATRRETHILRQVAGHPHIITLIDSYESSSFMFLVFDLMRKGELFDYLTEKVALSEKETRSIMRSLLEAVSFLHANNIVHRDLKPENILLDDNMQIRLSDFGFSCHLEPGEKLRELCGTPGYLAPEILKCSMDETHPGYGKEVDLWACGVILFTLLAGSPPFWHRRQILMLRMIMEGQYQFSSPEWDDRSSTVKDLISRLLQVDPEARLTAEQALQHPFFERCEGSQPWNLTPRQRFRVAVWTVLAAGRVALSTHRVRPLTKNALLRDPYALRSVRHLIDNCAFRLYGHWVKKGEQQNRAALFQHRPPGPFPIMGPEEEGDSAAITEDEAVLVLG
As to conditions: at 0.1 µM.

For assay [17], the target named is T2, Phosphorylase b kinase gamma catalytic chain, liver/testis isoform (Homo sapiens). As to conditions: at 1 µM.
Assay [18] addresses Serine/threonine-protein kinase pim-1 (Homo sapiens) (UniProt P11309). As to conditions: at 0.1 µM.
Assay [19] has the same target. The settings on record: at 1 µM.
Assay [20] has as its target Serine/threonine-protein kinase pim-2 (Homo sapiens) (UniProt Q9P1W9). The settings on record: at 0.1 µM.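 Further: reported value is the mean percent inhibition of PIM2, measured in the GSK PKIS kinase inhibitor set screen.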

Chain of Phosphorylase b kinase gamma catalytic chain, skeletal muscle/heart isoform (Homo sapiens) (Q16816 whole entry, looked up, canonical isoform): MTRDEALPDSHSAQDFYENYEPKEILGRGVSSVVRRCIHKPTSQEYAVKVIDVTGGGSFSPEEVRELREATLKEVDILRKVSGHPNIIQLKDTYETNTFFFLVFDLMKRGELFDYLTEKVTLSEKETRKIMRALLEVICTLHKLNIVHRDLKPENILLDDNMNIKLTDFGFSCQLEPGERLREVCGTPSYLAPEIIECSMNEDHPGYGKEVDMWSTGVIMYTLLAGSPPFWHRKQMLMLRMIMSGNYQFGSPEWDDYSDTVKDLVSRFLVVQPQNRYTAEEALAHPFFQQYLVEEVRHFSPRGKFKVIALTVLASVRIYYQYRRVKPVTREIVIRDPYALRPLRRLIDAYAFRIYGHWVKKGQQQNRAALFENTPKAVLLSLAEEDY
Chain of MAP kinase-interacting serine/threonine-protein kinase 1 (Homo sapiens) (Q9BUB5 whole entry, looked up): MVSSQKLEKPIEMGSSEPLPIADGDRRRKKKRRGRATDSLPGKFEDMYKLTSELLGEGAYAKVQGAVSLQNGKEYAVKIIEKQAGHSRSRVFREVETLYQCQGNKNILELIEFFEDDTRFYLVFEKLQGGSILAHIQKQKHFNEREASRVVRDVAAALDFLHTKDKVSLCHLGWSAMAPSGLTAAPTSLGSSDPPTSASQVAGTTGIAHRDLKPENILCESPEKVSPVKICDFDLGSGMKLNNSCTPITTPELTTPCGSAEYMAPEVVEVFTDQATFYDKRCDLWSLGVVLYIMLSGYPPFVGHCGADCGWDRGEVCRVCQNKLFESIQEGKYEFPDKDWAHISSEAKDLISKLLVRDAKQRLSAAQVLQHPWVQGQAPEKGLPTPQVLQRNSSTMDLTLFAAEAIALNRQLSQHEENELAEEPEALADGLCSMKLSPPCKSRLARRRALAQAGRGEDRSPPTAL
Chain of Maternal embryonic leucine zipper kinase (Homo sapiens) (Q14680 whole entry, looked up): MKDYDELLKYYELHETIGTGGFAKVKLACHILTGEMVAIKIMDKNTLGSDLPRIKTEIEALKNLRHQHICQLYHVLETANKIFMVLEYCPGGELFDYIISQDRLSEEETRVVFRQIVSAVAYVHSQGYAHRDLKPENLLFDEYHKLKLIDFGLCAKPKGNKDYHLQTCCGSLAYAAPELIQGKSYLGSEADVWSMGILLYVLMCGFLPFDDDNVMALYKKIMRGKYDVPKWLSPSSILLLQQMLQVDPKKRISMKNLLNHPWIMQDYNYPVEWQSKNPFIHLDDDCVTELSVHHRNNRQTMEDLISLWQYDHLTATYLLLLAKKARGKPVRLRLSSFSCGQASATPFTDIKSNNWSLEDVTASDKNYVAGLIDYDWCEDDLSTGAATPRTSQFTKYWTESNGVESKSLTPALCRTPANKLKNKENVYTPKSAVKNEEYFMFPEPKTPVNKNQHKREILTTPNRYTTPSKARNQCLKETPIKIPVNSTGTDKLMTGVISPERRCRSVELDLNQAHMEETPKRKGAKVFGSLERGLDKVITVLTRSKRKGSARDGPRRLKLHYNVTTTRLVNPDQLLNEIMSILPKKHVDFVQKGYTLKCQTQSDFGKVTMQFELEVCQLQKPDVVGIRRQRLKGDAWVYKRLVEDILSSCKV
Chain of Serine/threonine-protein kinase pim-1 (Homo sapiens) (P11309 whole entry, looked up): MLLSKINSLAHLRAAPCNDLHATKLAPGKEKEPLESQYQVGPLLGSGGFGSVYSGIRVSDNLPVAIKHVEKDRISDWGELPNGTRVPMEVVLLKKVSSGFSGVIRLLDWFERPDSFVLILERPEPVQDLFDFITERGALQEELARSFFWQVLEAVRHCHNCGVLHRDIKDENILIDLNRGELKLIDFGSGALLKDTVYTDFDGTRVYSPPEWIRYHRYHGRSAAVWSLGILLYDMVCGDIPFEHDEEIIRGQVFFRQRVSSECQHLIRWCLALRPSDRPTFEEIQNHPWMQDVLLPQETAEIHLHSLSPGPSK
Chain of MAP/microtubule affinity-regulating kinase 3 (Homo sapiens) (P27448 whole entry, looked up): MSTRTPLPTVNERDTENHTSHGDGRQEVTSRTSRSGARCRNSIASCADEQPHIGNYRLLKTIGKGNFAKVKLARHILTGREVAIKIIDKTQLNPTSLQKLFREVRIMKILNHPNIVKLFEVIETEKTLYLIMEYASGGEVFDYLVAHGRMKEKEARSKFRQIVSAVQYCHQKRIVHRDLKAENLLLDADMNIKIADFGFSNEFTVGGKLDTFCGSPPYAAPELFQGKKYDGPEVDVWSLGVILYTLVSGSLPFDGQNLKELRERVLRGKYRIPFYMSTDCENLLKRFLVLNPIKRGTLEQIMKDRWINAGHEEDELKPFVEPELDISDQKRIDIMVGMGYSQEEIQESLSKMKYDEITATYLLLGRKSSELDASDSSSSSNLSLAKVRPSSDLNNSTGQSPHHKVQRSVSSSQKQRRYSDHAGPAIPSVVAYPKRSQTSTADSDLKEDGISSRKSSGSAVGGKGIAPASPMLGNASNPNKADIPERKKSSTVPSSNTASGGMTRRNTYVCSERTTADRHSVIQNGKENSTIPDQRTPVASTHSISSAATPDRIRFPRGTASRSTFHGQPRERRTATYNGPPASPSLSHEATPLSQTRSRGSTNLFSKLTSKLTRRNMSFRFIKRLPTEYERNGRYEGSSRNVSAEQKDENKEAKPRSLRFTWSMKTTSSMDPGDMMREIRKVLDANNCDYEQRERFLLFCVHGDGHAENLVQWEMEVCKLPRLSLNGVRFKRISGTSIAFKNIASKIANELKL
Chain of Serine/threonine-protein kinase pim-2 (Homo sapiens) (Q9P1W9 whole entry, looked up): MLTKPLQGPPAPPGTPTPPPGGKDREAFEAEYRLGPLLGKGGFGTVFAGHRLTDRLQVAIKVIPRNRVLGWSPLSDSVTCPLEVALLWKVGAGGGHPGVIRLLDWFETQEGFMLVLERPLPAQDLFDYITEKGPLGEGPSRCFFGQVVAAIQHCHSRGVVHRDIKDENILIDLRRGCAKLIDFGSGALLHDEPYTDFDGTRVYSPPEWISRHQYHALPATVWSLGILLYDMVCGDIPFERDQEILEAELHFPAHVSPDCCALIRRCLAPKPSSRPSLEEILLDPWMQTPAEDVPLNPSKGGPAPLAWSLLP
Chain of PAS domain-containing serine/threonine-protein kinase (Homo sapiens) (Q96RG2 whole entry, the tested form may be a part): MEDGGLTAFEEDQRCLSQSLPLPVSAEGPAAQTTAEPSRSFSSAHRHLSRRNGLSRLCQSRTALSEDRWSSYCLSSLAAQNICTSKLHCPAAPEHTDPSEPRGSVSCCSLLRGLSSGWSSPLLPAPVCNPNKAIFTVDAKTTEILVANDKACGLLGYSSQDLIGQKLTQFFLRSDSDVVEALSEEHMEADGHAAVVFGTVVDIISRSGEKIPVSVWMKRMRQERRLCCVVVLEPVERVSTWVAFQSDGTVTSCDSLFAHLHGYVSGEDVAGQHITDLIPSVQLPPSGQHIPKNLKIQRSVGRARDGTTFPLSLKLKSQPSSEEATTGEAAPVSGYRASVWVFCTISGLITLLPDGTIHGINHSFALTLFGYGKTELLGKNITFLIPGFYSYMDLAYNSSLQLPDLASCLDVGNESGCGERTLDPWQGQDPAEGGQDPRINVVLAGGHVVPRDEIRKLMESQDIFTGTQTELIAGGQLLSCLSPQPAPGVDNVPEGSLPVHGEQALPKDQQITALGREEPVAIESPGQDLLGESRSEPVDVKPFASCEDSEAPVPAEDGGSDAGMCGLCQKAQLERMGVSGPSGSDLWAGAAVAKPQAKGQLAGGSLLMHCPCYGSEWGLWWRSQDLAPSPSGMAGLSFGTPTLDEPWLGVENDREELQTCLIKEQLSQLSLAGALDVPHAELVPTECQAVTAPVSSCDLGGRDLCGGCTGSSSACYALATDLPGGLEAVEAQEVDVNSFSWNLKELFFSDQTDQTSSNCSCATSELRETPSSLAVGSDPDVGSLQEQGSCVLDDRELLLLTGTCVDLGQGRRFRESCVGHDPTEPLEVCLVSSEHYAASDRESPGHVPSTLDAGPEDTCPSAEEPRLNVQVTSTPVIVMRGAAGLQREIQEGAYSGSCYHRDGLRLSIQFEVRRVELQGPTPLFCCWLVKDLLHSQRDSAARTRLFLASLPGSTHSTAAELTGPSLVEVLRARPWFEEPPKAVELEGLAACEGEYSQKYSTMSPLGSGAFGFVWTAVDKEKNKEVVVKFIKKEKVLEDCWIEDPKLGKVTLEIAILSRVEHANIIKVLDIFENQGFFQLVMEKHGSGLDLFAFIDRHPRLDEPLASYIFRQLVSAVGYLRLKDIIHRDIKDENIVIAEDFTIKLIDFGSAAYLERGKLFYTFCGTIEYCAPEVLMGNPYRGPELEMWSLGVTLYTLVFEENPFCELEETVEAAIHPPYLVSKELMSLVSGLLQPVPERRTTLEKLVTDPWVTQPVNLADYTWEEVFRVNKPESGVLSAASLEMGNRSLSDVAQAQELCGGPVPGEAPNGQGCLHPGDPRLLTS
Chain of Serine/threonine-protein kinase MARK2 (Homo sapiens) (Q7KZI7 whole entry): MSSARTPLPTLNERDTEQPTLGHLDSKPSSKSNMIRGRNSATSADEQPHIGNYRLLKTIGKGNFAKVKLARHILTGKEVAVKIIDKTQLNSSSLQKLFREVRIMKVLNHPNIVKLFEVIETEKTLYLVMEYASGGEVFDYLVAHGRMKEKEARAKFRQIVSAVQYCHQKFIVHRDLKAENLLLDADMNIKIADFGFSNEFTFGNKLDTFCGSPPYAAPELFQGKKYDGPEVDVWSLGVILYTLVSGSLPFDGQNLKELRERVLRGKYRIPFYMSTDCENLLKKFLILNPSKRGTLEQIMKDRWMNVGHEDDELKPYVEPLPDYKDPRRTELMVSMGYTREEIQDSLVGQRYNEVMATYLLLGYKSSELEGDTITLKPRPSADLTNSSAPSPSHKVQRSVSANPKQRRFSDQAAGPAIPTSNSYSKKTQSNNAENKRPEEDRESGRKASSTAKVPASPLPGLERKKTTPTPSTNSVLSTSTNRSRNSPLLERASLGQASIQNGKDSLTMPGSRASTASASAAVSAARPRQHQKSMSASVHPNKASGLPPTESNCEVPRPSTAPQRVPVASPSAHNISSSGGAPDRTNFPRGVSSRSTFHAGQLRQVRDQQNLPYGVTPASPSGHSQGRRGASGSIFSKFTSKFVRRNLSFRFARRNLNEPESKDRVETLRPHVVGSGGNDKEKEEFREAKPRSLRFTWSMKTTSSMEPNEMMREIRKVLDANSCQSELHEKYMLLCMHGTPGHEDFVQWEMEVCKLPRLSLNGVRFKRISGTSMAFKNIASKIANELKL

The inhibition is the relative decrease from the control value, in per cent. `COc1cccc(-n2cnc3c(N/N=C/c4ccncc4)ncnc32)c1`: the inhibition in assay [1] is 3.88%; in assay [2], 0.84%; in assay [3], 4.83%; in assay [4], -1.92%; in assay [5], -4.7%; in [6] it was 0.43%. Further, the inhibition in [7] came to 16.5%; in [8], 3.13%; in assay [9], 13.7%; in assay [10], 0.99%; in [11], 4.05%; in [12] it was 1.87%. Also, the inhibition in assay [13] was 4.15%; in assay [14], -0.02%; in [15], 2.55%; in assay [16], 1.83%; in [17], 6.48%; in assay [18], -0.24%. Further, the inhibition in assay [19] was -0.03%; in assay [20], -3.51%.

With `N#Cc1ccc(Oc2nccc(-c3c(-c4ccc(F)cc4)ncn3C3CCNCC3)n2)cc1`, the inhibition in assay [1] turned out to be 0.33%; in assay [2], 2.3%; in assay [3] it was 2.46%; in assay [4], 6.59%; in assay [5], 4.91%; in [6], 2.51%. Also, the inhibition in assay [7] is 2.45%; in [8] it was -0.25%; in [9], -0.69%; in assay [10], -1.85%; in assay [11], -1.45%; in [12], -0.29%. For the same molecule, the inhibition was -0.33% in assay [13]; 5.34% in [14]; 6.84% in assay [15]; 4.1% in assay [16]; 4.74% in assay [17]; 1.27% in [18]. Also, the results for the inhibition in assay [19] and in assay [20] were 2.26% and -0.01%, respectively.

In the case of `Nc1nccc(-c2c(-c3ccc(F)cc3)ncn2C2CCC(O)CC2)n1` (stereo not given), the inhibition in assay [1] is 0.22%; in assay [2] it was 0.43%; in assay [3], 1.28%; in assay [4], -3.21%; in [5], 1.19%; in [6], 0.34%. Also, the inhibition in [7] was 0.48%; in [8], 0.18%; in [9] it was 0.46%; in [10] it was 1.84%; in assay [11], 2.02%; in assay [12], -0.7%. For the same molecule, the inhibition in assay [13] was -1.02%; in [14], -1.17%; in [15], 0.55%; in assay [16], -4.04%; in assay [17] it was -5.93%; in [18], -0.95%. Besides, the inhibition in assay [19] is -1.37%; in [20], 1.27%.

In the case of `CCC(=O)Nc1ccc(C)c(-c2ccc(C(=O)NCC3CC3)cc2)c1`, the inhibition in assay [1] is -1.15%; in assay [2] it was 1.46%; in [3], 2.23%; in [4] it was 5.17%; in assay [5] it was 8.13%; in assay [6], 2.05%. The inhibition was 2.8% in [7]; 0.52% in assay [8]; 1.17% in assay [9]; 0.59% in assay [10]; 1.92% in [11]; -0.16% in [12]. Also, the inhibition is -0.9% in [13]; 1.26% in [14]; 4.36% in assay [15]; 2.68% in assay [16]; 2.43% in assay [17]; 1.37% in assay [18]. For the same molecule, the values for the inhibition in [19] and in assay [20] were 1.55% and -2.01%, respectively.

In the case of `COc1cc(Nc2ncc3c(C)nc(-c4cccc(Oc5ccccc5)c4)n3n2)cc(OC)c1OC`, the inhibition worked out at 29.3% in assay [1]; 1.25% in [2]; 3.17% in assay [3]; 3.48% in assay [4]; 10.8% in assay [5]; 0.32% in assay [6]. Further, the inhibition in assay [7] came out at 0.56%; in [8] it was 0.07%; in assay [9] it was 1.2%; in assay [10] it was 0.41%; in [11], 5.64%; in assay [12], 0.54%. For the same molecule, the inhibition was -0.72% in [13]; -0.01% in [14]; 5.67% in [15]; 2.66% in assay [16]; -0.4% in [17]; 0.91% in [18]. In addition, the results for the inhibition in assay [19] and in assay [20] were 1.16% and 0.23%, respectively.

On to `CCc1nccc2c1nc(-c1nonc1N)n2CC`, for which the inhibition in assay [1] was -0.48%; in assay [2] it was 0.74%; in assay [3] it was 0.5%; in assay [4], -0.92%; in assay [5], 0.69%; in assay [6], -0.04%. In addition, the inhibition in [7] is 2.83%; in assay [8], -0.46%; in assay [9], 4.5%; in [10], 0.35%; in assay [11], 1.67%; in assay [12], 0.71%. Moreover, the inhibition in assay [13] was 0.86%; in [14], 3.65%; in assay [15], 1.98%; in assay [16], -0.2%; in [17], -2.03%; in [18], 0.32%. Further, the results for the inhibition in assay [19] and in [20] were 1.23% and 0.4%, respectively.

Turning to `O=C(Nc1n[nH]c2nc(-c3ccc(O)cc3)c(Br)cc12)C1CC1`, the inhibition in assay [1] was determined as 8.75%; in assay [2] it was 3.64%; in assay [3] it was 4.75%; in [4] it was 6.28%; in assay [5], 13.1%; in [6], 37.8%. The inhibition in [7] was 76.1%; in [8] it was 5.42%; in [9], 35.1%; in assay [10], -0.95%; in [11], 5.24%; in assay [12], 0.21%. Further, the inhibition in [13] was 0.71%; in [14], 7.64%; in [15], 10.7%; in assay [16] it was 6.68%; in assay [17] it was 7.34%; in assay [18], 19.7%. Besides, the inhibition in [19] is 65.5%; in [20], 45.5%.

For `COc1cccc(/C=N/Nc2ncnc3c2cnn3-c2cccc(OC)c2)c1`, the inhibition in assay [1] was determined as 0.87%; in [2], 0.94%; in assay [3], 0.58%; in assay [4], 3.83%; in assay [5] it was 9.57%; in [6], 2.02%. Moreover, the inhibition is 4.36% in [7]; -0.25% in assay [8]; 2.4% in assay [9]; -5.9% in [10]; 0.57% in [11]; -0.3% in [12]. The inhibition is -1.16% in assay [13]; 0.94% in assay [14]; 2.68% in [15]; 3.6% in assay [16]; 2.4% in assay [17]; 0.63% in assay [18]. Moreover, the inhibition in [19] was 1.58%; in assay [20] it was -0.75%.
